IL-1B inflam inh: inhibitors of inflammasome signaling (IL-1 beta secretion); AID 743279; 4.7% of 360,000 active; activity change, % at 57.5 µM; THP-1 LPS/ATP IL-1B secretion, AlphaLISA, 16 h; hits give low values; in the data active means activity change below about -50%; inconclusive means mostly about -30% to -49%
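THP-1 cells pretreated 1 hr with compounds (up to 57.5 uM final), then stimulated with LPS (250 ng/mL final) plus ATP (1.25 mM final); secreted IL-1B measured by AlphaLISA after 16 hr, decreased signal indicating inhibition.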
Giardia killer: kills Giardia lamblia; Giardia lamblia trophozoite viability; activity change, % at 7.66 µM, hits read low; 0.15% of 340,000 active; in the data active means activity change below about -80%; inconclusive means between about -30% and that limit;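 further: parasites exposed to compound for two days anaerobically before the ATP read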
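ATP-content bioluminescence gauges trophozoite survival. Cells (100/well) receive compound and incubate anaerobically for 48 hrs at 37 deg C; detection reagent follows for 15-30 min at room temperature.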
Vif-A3G inh: inhibitors of Vif-APOBEC3G interaction; Q9HC16; HeLa A3G-eYFP + Vif (tagged APOBEC3G with the HIV-1 protein that degrades it), YFP fluorescence, overnight; Potency, µM (top dose mostly 46.1 µM), most hits filed as inhibitors; 0.076% of 410,000 active; further: nearly all actives have a fitted effect of over 60% in size
Target sequence (Q9HC16 whole entry, looked up): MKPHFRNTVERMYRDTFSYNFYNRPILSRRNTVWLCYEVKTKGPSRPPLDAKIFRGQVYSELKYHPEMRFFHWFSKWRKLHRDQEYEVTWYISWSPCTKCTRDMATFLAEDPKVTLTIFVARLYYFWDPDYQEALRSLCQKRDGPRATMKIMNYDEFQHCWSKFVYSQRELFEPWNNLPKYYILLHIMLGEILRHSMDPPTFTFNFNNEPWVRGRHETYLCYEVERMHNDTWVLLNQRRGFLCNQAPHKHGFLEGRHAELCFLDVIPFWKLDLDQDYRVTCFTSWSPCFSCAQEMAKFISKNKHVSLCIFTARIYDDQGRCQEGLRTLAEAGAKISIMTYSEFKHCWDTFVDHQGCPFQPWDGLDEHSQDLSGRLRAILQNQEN
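HeLa cells stably expressing Vif and C-terminally eYFP-tagged A3G, seeded overnight at 37 deg C, then exposed to compound by pintool overnight at 37 deg C. Rise in yellow fluorescence (Ex 488/Em 500-530, Acumen) marks blocked Vif-driven A3G degradation.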
SW480 rereplic: DNA re-replication induction in SW480 cells. SW480 DNA re-replication, Hoechst DNA content imaging, 48 h. Potency, µM (doses to about 46.1 µM), actives largely listed as activators. 1.8% of 340,000 active. AID 624297; further: nearly all actives have a fitted effect of over 55% in size
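Per well, 250 cells were exposed to pinned compound for 48 hr. Nuclear DNA was visualised with Hoechst (40 min, 37 C) and total object intensity recorded by fluorescence scanning.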
Vif-A3F inh: blocks the Vif interaction with APOBEC3F. HeLa A3F-eYFP + Vif (tagged APOBEC3F with the HIV-1 protein that degrades it), YFP fluorescence increase. Potency, µM (highest dose often 46.1 µM). 0.2% of 390,000 active. AID 602313; further: nearly all actives have a fitted effect of over 65% in size
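HeLa cells stably expressing Vif plus C-terminally eYFP-tagged A3F were seeded, incubated overnight at 37 deg C, dosed with compound, incubated overnight again at 37 deg C. Yellow fluorescence (Ex 488/Em 500-530) reported blocked Vif-mediated A3F-eYFP degradation.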
MCF10A rereplic: DNA re-replication induction in MCF 10a cells; 2.9% of 350,000 active; MCF 10A DNA re-replication, Hoechst nuclear intensity, 48 h; Potency, µM (highest dose often 46.1 µM), hits mostly activators; further: nearly all actives have a fitted effect of over 50% in size
Of the large screens only hits and unclear results are named; the others gave an inactive call. An excerpt weighted towards active compounds, which were near 6.9% of everything screened. Unless noted, the call rests on the fitted dose curve; in most records, active means well fitted curve in the direction sought with a large enough effect; inconclusive means small, poorly fitted or top-dose-only effect, or another doubt; inactive means no such curve, though single readings can be large; an effect the other way counts as inactive or inconclusive.

CCCN(CC(=O)Nc1ccccc1C)C(=O)c1ccc(-c2ccccc2)cc1	IL-1B inflam inh inconclusive
CCOCCCNC(=O)C1CCCN(Cc2nc(-c3ccc(CC)cc3)oc2C)C1 (centres undefined)	none (no result: IL-1B inflam inh, Giardia killer, SW480 rereplic, MCF10A rereplic)
Cc1cc(Nc2cccc(C(F)(F)F)c2)nc2ccc(NC(=O)c3ccc(N(C)C)cc3)cc12	none (no result: IL-1B inflam inh, Giardia killer, SW480 rereplic, MCF10A rereplic)
Cc1nc2ccn(Cc3ccccc3)c(=O)c2cc1C(=O)Nc1ccc(F)cc1Cl	none (no result: IL-1B inflam inh, Giardia killer, SW480 rereplic, MCF10A rereplic)
CCOc1ccc(CCN2C(=O)C(=O)N([C@@H](CC(C)C)CN3CCC[C@H]3CN3C(=O)C(=O)NC[C@@H]3CC(C)C)C[C@@H]2Cc2ccc(O)cc2)cc1	IL-1B inflam inh -72 (no result: Giardia killer, Vif-A3G inh, SW480 rereplic, Vif-A3F inh, MCF10A rereplic)
COc1ccc(Cl)c2sc(NC(=O)C3=COCCO3)nc12	SW480 rereplic 5.17µM
COc1cccc2c1O/C(=N\O)C(C(=O)Nc1ccc(C)cc1)C2 (centres undefined)	Vif-A3G inh inconclusive, SW480 rereplic inconclusive, MCF10A rereplic 18.4µM
Cc1ccc(N(CC(O)Cn2c3ccccc3c3ccccc32)S(C)(=O)=O)cc1 (centres undefined)	IL-1B inflam inh -66
COc1cc(C(=O)NCC(=O)N2CCN(S(=O)(=O)c3cc(C)ccc3C)CC2)cc(OC)c1OC	Vif-A3G inh 6.3µM, SW480 rereplic 8.2µM, MCF10A rereplic inconclusive
COCCNc1oc(/C=C/c2ccccc2)nc1C#N	none
CSc1c2c([nH]c(=O)c1C#N)-c1ccccc1CC2	none (no result: Giardia killer, SW480 rereplic, Vif-A3F inh, MCF10A rereplic)
COc1ccc(S(=O)(=O)c2cn(CC(=O)Nc3cc(C)ccc3C)c3ccccc3c2=O)cc1	none (no result: IL-1B inflam inh, Giardia killer, SW480 rereplic, MCF10A rereplic)
C=CCn1c(SCCC)nc2ccccc2c1=O	none (no result: IL-1B inflam inh, SW480 rereplic, Vif-A3F inh, MCF10A rereplic)
c1ccc2c(Nc3nc(-c4ccncc4)nc4ccccc34)cccc2c1	SW480 rereplic 29µM, MCF10A rereplic 23µM (no result: IL-1B inflam inh)
O=C(N/N=C\c1cccc(Cl)c1)c1n[nH]c2c1CCCC2	IL-1B inflam inh inconclusive, Vif-A3G inh inconclusive, MCF10A rereplic inconclusive
CCOc1ccc(CNC(=O)CSc2nnc(C)c3c(C)n(-c4ccc(Cl)cc4)nc23)cc1	Vif-A3F inh inconclusive (no result: IL-1B inflam inh, Giardia killer, SW480 rereplic, MCF10A rereplic)
COc1ccc(CN(C)C(=O)CNC(=O)Cc2cccc3ccccc23)c(OC)c1OC	none
COc1ccccc1CNC(=O)CCC1N=C2c3ccccc3N=C(SCc3cccc(Cl)c3)N2C1=O (centres undefined)	none (no result: IL-1B inflam inh, Giardia killer, SW480 rereplic, MCF10A rereplic)
Cc1cc(C)n(-c2cc(C(C)(C)C)nc3c(-c4ccccc4)cnn23)n1	MCF10A rereplic 20.6µM (no result: IL-1B inflam inh)
CCCn1c(CN2CCN(c3ccc(OC)cc3)CC2)nc2c1c(=O)[nH]c(=O)n2C	none (no result: IL-1B inflam inh, Giardia killer, SW480 rereplic, MCF10A rereplic)
Fc1cccc(F)c1-n1c(CN2CCCCC2)csc1=S	IL-1B inflam inh inconclusive, Vif-A3G inh inconclusive, SW480 rereplic 15µM, MCF10A rereplic inconclusive
O=C(/C=C/c1ccccc1)CC(O)(c1ccccc1)C(F)(F)C(F)F (centres undefined)	IL-1B inflam inh -97
O=C(NCC1CCCN1S(=O)(=O)c1cccs1)c1ccc(Cl)cc1 (centres undefined)	Giardia killer inconclusive
CCN1CCN(Cc2c(O)ccc3oc(C)c(C(=O)Nc4cccc(C(F)(F)F)c4)c23)CC1	none (no result: IL-1B inflam inh, Giardia killer, SW480 rereplic, MCF10A rereplic)
COc1ccc(NC(=O)c2c(-c3ccccc3)c(-c3ccccc3)nn(C)c2=O)c(OC)c1	none (no result: IL-1B inflam inh, Giardia killer, SW480 rereplic, MCF10A rereplic)
O=C(Nc1ccc2oc(-c3ccc4ccccc4c3)nc2c1)c1cc(Cl)ccc1Cl	none (no result: IL-1B inflam inh, Giardia killer, SW480 rereplic, MCF10A rereplic)
O=C(CNC1CCCCC1)Nc1cccc(C(F)(F)F)c1	IL-1B inflam inh -77
CCCC(C(=O)NC1CCCC1)N(Cc1ccc2c(c1)OCO2)C(=O)c1snc(C(N)=O)c1N (centres undefined)	IL-1B inflam inh -53, MCF10A rereplic inconclusive
COc1ccccc1/C=C1\SC(=O)N(CCC(=O)N2CCCCC2CCO)C1=O (centres undefined)	IL-1B inflam inh inconclusive
N#C/C(=C(/O)c1ccc([N+](=O)[O-])o1)c1nc2ccccc2[nH]1	Giardia killer -92, Vif-A3G inh inconclusive, SW480 rereplic inconclusive, Vif-A3F inh inconclusive, MCF10A rereplic 3.3µM
CCN(C(=O)Cn1ncc2c1-c1cc(C)ccc1OC2)c1cc(Cl)ccc1OC	none (no result: IL-1B inflam inh, Giardia killer, SW480 rereplic, MCF10A rereplic)
O=c1cc(CSc2ccccc2)[nH]c2ccc(F)cc12	none (no result: IL-1B inflam inh, Giardia killer, SW480 rereplic, MCF10A rereplic)
COc1ccc(N=C2NC(=O)/C(=C\c3ccco3)S2)cc1	MCF10A rereplic inconclusive
